The results in this text go back to article PMC9838217, “Structure of SALL4 zinc finger domain reveals link between AT-rich DNA binding and Okihiro syndrome”.

Where a chain is given by its changes, count along the chain named.

Common to all, as to assay: HT-SELEX; high values mean tight binding
What all share (conditions): protein: recombinant; vector His6-GST; dsDNA, one strand shown

Experiment [1] has as its target T1, SALL4 ZFC4 WT (HT-SELEX) (Mus musculus, UniProt Q8BX22 870-940).
T1 sequence: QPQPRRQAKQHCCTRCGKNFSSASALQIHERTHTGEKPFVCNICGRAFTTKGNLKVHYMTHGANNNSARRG
The method, boiled down:
(§1)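 Purified recombinant mouse SALL4 zinc finger cluster 4 (residues 870–940, 1 µg) and library DNA (1.5 µg first cycle, 200 ng later) were incubated for 10 min at room temperature in 100 µl of 10 mM Tris–HCl pH 7.5, 50 mM NaCl, poly(dI-dC) and DTT. After Ni2+ bead capture and up to 6 triplicate cycles of selection, DNA was MiSeq-sequenced and scanned for 6-mers. Binding signal is the fold change in each canonical k-mer's read fraction relative to the initial random library.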

Experiment [2] has as its target T2, SALL4 ZFC4 R900W (HT-SELEX) (Mus musculus, UniProt Q8BX22 870-940, R900W).
T2 sequence: T1 sequence with R31W
In outline:
as §1

In experiment [3] the target is T3, SALL4 ZFC4 G921D (HT-SELEX) (Mus musculus, UniProt Q8BX22 870-940, G921D).
T3 sequence: T1 sequence with G52D
In outline:
as §1

As for CTATAG, the values for the binding signal in experiment [1], in experiment [2] and in experiment [3] were 1.37 ± 0.136 fold-change vs cycle 0, 1.45 ± 0.0344 fold-change vs cycle 0 and 1.35 ± 0.128 fold-change vs cycle 0, respectively.
As to ACTTGG, the binding signal in experiment [1] was 0.787 ± 0.0269 fold-change vs cycle 0; in experiment [2] it was 0.907 ± 0.0234 fold-change vs cycle 0; in experiment [3], 0.936 ± 0.0313 fold-change vs cycle 0.
For the sequence TGAGCA, the binding signal in experiment [1] was 0.639 ± 0.0443 fold-change vs cycle 0; in experiment [2], 0.737 ± 0.0106 fold-change vs cycle 0; in experiment [3], 0.843 ± 0.0202 fold-change vs cycle 0.
Regarding AAAGAT, the binding signal turned out to be 2.08 ± 0.0847 fold-change vs cycle 0 in experiment [1], 2.1 ± 0.102 fold-change vs cycle 0 in experiment [2] and 1.84 ± 0.163 fold-change vs cycle 0 in experiment [3].
As to AATCGT, the binding signal in experiment [1] came to 1.18 ± 0.0336 fold-change vs cycle 0; in experiment [2] it was 1.21 ± 0.0227 fold-change vs cycle 0; in experiment [3], 1.23 ± 0.0244 fold-change vs cycle 0.
Regarding AAGACA, the binding signal came out at 1.28 ± 0.0466 fold-change vs cycle 0 in experiment [1], 1.42 ± 0.0793 fold-change vs cycle 0 in experiment [2] and 1.35 ± 0.0674 fold-change vs cycle 0 in experiment [3].
As to GCTGAC, the results for the binding signal in experiment [1], in experiment [2] and in experiment [3] were 0.325 ± 0.00641 fold-change vs cycle 0, 0.408 ± 0.0215 fold-change vs cycle 0 and 0.526 ± 0.0825 fold-change vs cycle 0, respectively.
With AGTACA, the figures for the binding signal in experiment [1], in experiment [2] and in experiment [3] were 1.29 ± 0.0355 fold-change vs cycle 0, 1.43 ± 0.0834 fold-change vs cycle 0 and 1.35 ± 0.0882 fold-change vs cycle 0, respectively.
In the case of ATACTG, the binding signal in experiment [1] amounted to 1.31 ± 0.0361 fold-change vs cycle 0; in experiment [2], 1.4 ± 0.0644 fold-change vs cycle 0; in experiment [3], 1.36 ± 0.0801 fold-change vs cycle 0.
For CGATCA the same measures were 0.683 ± 0.0475 fold-change vs cycle 0, 0.7718 ± 0.00739 fold-change vs cycle 0 and 0.896 ± 0.0609 fold-change vs cycle 0.
Consider CGAGTA, for which the binding signal worked out at 0.742 ± 0.0199 fold-change vs cycle 0 in experiment [1], 0.848 ± 0.0261 fold-change vs cycle 0 in experiment [2] and 0.87 ± 0.0313 fold-change vs cycle 0 in experiment [3].
For CTGTGA, the binding signal was 0.75 ± 0.0215 fold-change vs cycle 0 in experiment [1], 0.869 ± 0.0352 fold-change vs cycle 0 in experiment [2] and 0.91 ± 0.0154 fold-change vs cycle 0 in experiment [3].
GTATCA: the binding signal came out at 1.39 ± 0.0637 fold-change vs cycle 0 in experiment [1], 1.4 ± 0.0395 fold-change vs cycle 0 in experiment [2] and 1.38 ± 0.0408 fold-change vs cycle 0 in experiment [3].
Take AAAATG: the binding signal turned out to be 1.68 ± 0.0946 fold-change vs cycle 0 in experiment [1], 1.56 ± 0.0588 fold-change vs cycle 0 in experiment [2] and 1.46 ± 0.0958 fold-change vs cycle 0 in experiment [3].
For ACATTC the same measures were 1.29 ± 0.0367 fold-change vs cycle 0, 1.44 ± 0.0794 fold-change vs cycle 0 and 1.37 ± 0.0959 fold-change vs cycle 0.
For TTTAAA the same measures were 2.46 ± 0.106 fold-change vs cycle 0, 2.33 ± 0.125 fold-change vs cycle 0 and 2.04 ± 0.174 fold-change vs cycle 0.
As to GAAGAC, the binding signal is 0.8159 ± 0.00405 fold-change vs cycle 0 in experiment [1], 0.962 ± 0.00987 fold-change vs cycle 0 in experiment [2] and 0.993 ± 0.0221 fold-change vs cycle 0 in experiment [3].
Consider CAAATC, for which the values for the binding signal in experiment [1], in experiment [2] and in experiment [3] were 1.1 ± 0.0172 fold-change vs cycle 0, 1.18 ± 0.0162 fold-change vs cycle 0 and 1.21 ± 0.0283 fold-change vs cycle 0, respectively.
For the sequence ACGTAA, the binding signal in experiment [1] turned out to be 1.19 ± 0.0733 fold-change vs cycle 0; in experiment [2] it was 1.3 ± 0.0477 fold-change vs cycle 0; in experiment [3], 1.21 ± 0.0842 fold-change vs cycle 0.
Consider GACAAA, for which the binding signal in experiment [1] amounted to 0.966 ± 0.023 fold-change vs cycle 0; in experiment [2], 1.08 ± 0.0338 fold-change vs cycle 0; in experiment [3], 1.1 ± 0.0293 fold-change vs cycle 0.
On to TGTACA, for which the binding signal in experiment [1] is 1.21 ± 0.0321 fold-change vs cycle 0; in experiment [2] it was 1.32 ± 0.00394 fold-change vs cycle 0; in experiment [3], 1.26 ± 0.0338 fold-change vs cycle 0.
The corresponding values for CTGATA are 1.39 ± 0.0802 fold-change vs cycle 0, 1.44 ± 0.0817 fold-change vs cycle 0 and 1.36 ± 0.068 fold-change vs cycle 0.
As to ACGACT, the binding signal in experiment [1] is 0.624 ± 0.0259 fold-change vs cycle 0; in experiment [2], 0.718 ± 0.0114 fold-change vs cycle 0; in experiment [3] it was 0.813 ± 0.0216 fold-change vs cycle 0.
ATTGGA: the binding signal in experiment [1] turned out to be 1.3 ± 0.0815 fold-change vs cycle 0; in experiment [2], 1.36 ± 0.0818 fold-change vs cycle 0; in experiment [3], 1.33 ± 0.0804 fold-change vs cycle 0.
With CAGCTG, the binding signal in experiment [1] came to 0.312 ± 0.0432 fold-change vs cycle 0; in experiment [2], 0.397 ± 0.0183 fold-change vs cycle 0; in experiment [3], 0.499 ± 0.0395 fold-change vs cycle 0.
For AACGAA the same measures were 1.15 ± 0.0599 fold-change vs cycle 0, 1.28 ± 0.0641 fold-change vs cycle 0 and 1.24 ± 0.054 fold-change vs cycle 0.
Regarding ACTTTG, the binding signal stood at 1.14 ± 0.054 fold-change vs cycle 0 in experiment [1], 1.27 ± 0.0366 fold-change vs cycle 0 in experiment [2] and 1.24 ± 0.052 fold-change vs cycle 0 in experiment [3].
As to GTGTAA, the binding signal in experiment [1] came to 1.24 ± 0.0525 fold-change vs cycle 0; in experiment [2] it was 1.37 ± 0.0544 fold-change vs cycle 0; in experiment [3], 1.28 ± 0.0793 fold-change vs cycle 0.
Regarding CCCCAA, the binding signal was 0.421 ± 0.0191 fold-change vs cycle 0 in experiment [1], 0.471 ± 0.00864 fold-change vs cycle 0 in experiment [2] and 0.561 ± 0.0695 fold-change vs cycle 0 in experiment [3].
Take TCAAAA: the figures for the binding signal in experiment [1], in experiment [2] and in experiment [3] were 1.67 ± 0.118 fold-change vs cycle 0, 1.58 ± 0.0814 fold-change vs cycle 0 and 1.5 ± 0.116 fold-change vs cycle 0, respectively.
